GPR151 activ – activates the human receptor GPR151 | Q8TDV0 | PathHunter beta-arrestin GPR151 cells, luminescence | activation, % at 11.2 µM | 1% of 650,000 active | AID 1508602; in the data active means activation above about 4.9%;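 further: 0% = median of compound wells and 100% = cells with positive control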
MITF inh – human MITF inhibition, primary screen. O75030. AlphaScreen MITF homodimerization, bead proximity signal. inhibition, % at 2.6 µM. 0.91% of 650,000 active; in the data active means inhibition above about 50%;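 further: 0% = vehicle wells with protein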
Target sequence (O75030 whole entry, looked up): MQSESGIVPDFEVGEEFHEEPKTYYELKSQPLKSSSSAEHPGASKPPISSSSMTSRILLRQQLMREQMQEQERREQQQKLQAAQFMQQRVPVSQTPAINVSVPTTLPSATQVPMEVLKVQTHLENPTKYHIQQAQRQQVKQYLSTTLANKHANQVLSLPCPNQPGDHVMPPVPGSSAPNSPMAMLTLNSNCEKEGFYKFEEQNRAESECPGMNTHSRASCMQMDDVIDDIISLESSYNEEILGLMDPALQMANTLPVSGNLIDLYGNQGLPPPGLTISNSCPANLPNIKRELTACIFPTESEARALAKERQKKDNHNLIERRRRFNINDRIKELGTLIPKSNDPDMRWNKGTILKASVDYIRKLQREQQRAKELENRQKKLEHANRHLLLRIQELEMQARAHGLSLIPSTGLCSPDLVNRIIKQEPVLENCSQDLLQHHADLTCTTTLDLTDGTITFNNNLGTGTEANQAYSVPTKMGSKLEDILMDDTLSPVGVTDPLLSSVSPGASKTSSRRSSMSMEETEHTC
TEAD-YAP inh – TEAD-YAP interaction inhibition | HEK-TIYL cells, TEAD-Gal4/YAP UAS-luciferase luminescence | inhibition, % at 9.12 µM | 1.4% of 640,000 active | AID 1259422; in the data active means inhibition above about 32%;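 further: 0% = median of test compound wells and 100% = reference inhibitor wells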
FBW7 activator – activators of human E3 ligase FBW7; Q969H0; AlphaScreen FBW7–phospho-cyclin E peptide binding, activator screen; normalized activity (activation), % at 26.1 µM; 0.13% of 650,000 active; AID 1259310; in the data active means normalized activity above about 1.9%;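 further: purified mutant Fbw7 with reduced substrate affinity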
The depositor's hits bear a star. An excerpt weighted towards active compounds, which were near 3.5% of everything screened.

What do the screens show for `COc1ccc(C(=O)Nc2cccnc2)cc1OC`?
GPR151 activ: -1; MITF inh: -2; TEAD-YAP inh: -18; FBW7 activator: 0

How did CCOC(=O)c1c(C)c(C(=O)Nc2cc(C)ccc2OC)c(C)n1CC do in these assays?
GPR151 activ: 1; MITF inh: 3; TEAD-YAP inh: 41*; FBW7 activator: 0

What do the screens show for `O=C(CSc1nc(-c2ccccc2)ns1)N1CCCCCC1`?
GPR151 activ: -2; MITF inh: 9; TEAD-YAP inh: 39*; FBW7 activator: 0

How did COc1cc(C(=O)N2CCN(C3CCCC3)CC2)cc(OC)c1OC do in these assays?
GPR151 activ: 1; MITF inh: -1; TEAD-YAP inh: 1; FBW7 activator: 0

Results for O=[N+]([O-])c1ccc(CSc2nnc(-c3cnccn3)n2Cc2ccco2)cc1 ?
GPR151 activ: 0; MITF inh: 0; TEAD-YAP inh: -2; FBW7 activator: 0

How did CC(=O)Oc1ccc2c(c1)O/C(=C\c1sccc1C)C2=O do in these assays?
GPR151 activ: -5; MITF inh: 4; TEAD-YAP inh: 88*; FBW7 activator: 0

How did CCc1cccc2sc(N3CCN(C(=O)C4CCCN4S(=O)(=O)c4cccs4)CC3)nc12 (stereo not given) do in these assays?
GPR151 activ: -2; MITF inh: -15; TEAD-YAP inh: 1; FBW7 activator: 0

How did NNc1ncc(-c2nc3ccccc3o2)cn1 do in these assays?
GPR151 activ: 0; MITF inh: 17; TEAD-YAP inh: -13; FBW7 activator: 0

Results for CCCCCCC(=O)Oc1ccc(-c2cnc3ccccc3n2)cc1 ?
GPR151 activ: -1; MITF inh: -1; TEAD-YAP inh: -4; FBW7 activator: 0

What do the screens show for `COc1ccc(OCC(=O)Nc2ccc(-c3nc4cc(C(C)C)ccc4o3)cc2)cc1`?
GPR151 activ: -1; MITF inh: 4; TEAD-YAP inh: 48*; FBW7 activator: 0

Results for CCN(CC)c1ccc(C2CC(c3ccc(C)cc3)=NN2C(=O)CCC(=O)O)cc1 (stereo not given) ?
GPR151 activ: 1; MITF inh: -14; TEAD-YAP inh: 46*; FBW7 activator: 0

What do the screens show for `O=C(O[C@@H]1Cc2c(O)cc(O)cc2O[C@@H]1c1ccc(O)c(O)c1)c1cc(O)c(O)c(O)c1`?
GPR151 activ: 0; MITF inh: 83*; TEAD-YAP inh: 0; FBW7 activator: 0

What do the screens show for `N#C/C(=C1/Nc2ccccc2S1)c1ccnc(OCc2ccc(CN3CCOCC3)cc2)n1`?
GPR151 activ: 3; MITF inh: 18; TEAD-YAP inh: 86*; FBW7 activator: 0

How did COc1ccc(C(=O)c2cc([N+](=O)[O-])ccc2N2CCN(C)CC2)cc1 do in these assays?
GPR151 activ: -1; MITF inh: 15; TEAD-YAP inh: 49*; FBW7 activator: 1

How did COc1ccccc1CN1CCNC(=O)C1CC(=O)N1CCCC1 (stereo not given) do in these assays?
GPR151 activ: 1; MITF inh: 7; TEAD-YAP inh: 6; FBW7 activator: 0

Results for Oc1ccc(CCNc2nc(Nc3ccncc3)nc3c2ncn3-c2ccccc2)cc1 ?
GPR151 activ: 1; MITF inh: -4; TEAD-YAP inh: 56*; FBW7 activator: 0

What do the screens show for `CCCNc1cc(-c2cccs2)ncn1`?
GPR151 activ: -2; MITF inh: 6; TEAD-YAP inh: -23; FBW7 activator: 0

Results for OC1CCCN(c2ncn(-c3ccc(Nc4nccc(-c5cc(F)cc(N6CCOCC6)c5)n4)cc3)n2)C1 (stereo not given) ?
GPR151 activ: -2; MITF inh: 14; TEAD-YAP inh: 57*; FBW7 activator: 0

How did Oc1c(C(Nc2cccc(Cl)c2)c2ccncc2)ccc2cccnc12 (stereo not given) do in these assays?
GPR151 activ: 0; MITF inh: 103*; TEAD-YAP inh: 31; FBW7 activator: -2

What do the screens show for `Cc1ccc(OCC(=O)Nc2ccc(Cl)cn2)c(Br)c1`?
GPR151 activ: -2; MITF inh: -6; TEAD-YAP inh: 40*; FBW7 activator: 0

Results for c1ccc(-c2cnn(-c3ccnc(Nc4ccc(N5CCOCC5)cc4)c3)c2)cc1 ?
GPR151 activ: 0; MITF inh: 10; TEAD-YAP inh: 45*; FBW7 activator: 0

Results for CCOC(=O)c1sc2nc(SCc3ccc(Cl)cc3)n(Cc3ccc4c(c3)OCO4)c(=O)c2c1C ?
GPR151 activ: -1; MITF inh: 10; TEAD-YAP inh: -2; FBW7 activator: 0

What do the screens show for `O=C(Oc1cccc2ccccc12)N1CCN2C(=O)[C@@H]3CSCN3C(=O)[C@H]2C1`?
GPR151 activ: 0; MITF inh: -16; TEAD-YAP inh: 35*; FBW7 activator: 0

How did COc1cccc(C(=O)N2c3ccccc3NC(=O)CC2C)c1 (stereo not given) do in these assays?
GPR151 activ: -1; MITF inh: 7; TEAD-YAP inh: 9; FBW7 activator: 0

What do the screens show for `COc1ccc(Cc2cnc(NC(=O)COc3cccc(C)c3)s2)cc1`?
GPR151 activ: 1; MITF inh: -4; TEAD-YAP inh: 52*; FBW7 activator: 0

Results for Cc1ccccc1C(=O)N1CCN=C1SCc1cccnc1 ?
GPR151 activ: -1; MITF inh: 6; TEAD-YAP inh: -22; FBW7 activator: 0

How did CCN(CC)c1cc(-c2ccc(F)cc2)nc(-c2ccccn2)n1 do in these assays?
GPR151 activ: 1; MITF inh: 58*; TEAD-YAP inh: 53*; FBW7 activator: 0

How did CC(C)(C)c1ccc(OCC(=O)c2ccc(O)cc2O)cc1 do in these assays?
GPR151 activ: -3; MITF inh: -6; TEAD-YAP inh: 96*; FBW7 activator: 0

How did COc1cc(/C=C2/C(=O)NC(=O)N(Cc3ccco3)C2=O)ccc1OCC(=O)O do in these assays?
GPR151 activ: 3; MITF inh: 77*; TEAD-YAP inh: 7; FBW7 activator: 0

Results for Cc1[nH]ncc1-c1ccc(NC(=O)C2COc3ccc(F)cc3C2)c(N(C)CCN(C)C)c1 (stereo not given) ?
GPR151 activ: -1; MITF inh: 6; TEAD-YAP inh: 0; FBW7 activator: 0

What do the screens show for `O=C(Oc1ccc(/C=N/n2cnnc2)cc1[N+](=O)[O-])c1ccccc1`?
GPR151 activ: -1; MITF inh: 7; TEAD-YAP inh: 4; FBW7 activator: 0

Results for O=C(Nc1cccc(Cl)c1)N1CCCC(N2CCOCC2)C1 (stereo not given) ?
GPR151 activ: -1; MITF inh: 13; TEAD-YAP inh: -5; FBW7 activator: 0

What do the screens show for `CCC(=O)Oc1ccc(-c2cnc3ccccc3n2)cc1`?
GPR151 activ: -8; MITF inh: 9; TEAD-YAP inh: 41*; FBW7 activator: 0

Results for Cn1cnnc1-c1ccc(Nc2ncc(F)c(-c3ccccc3)n2)cc1 ?
GPR151 activ: 1; MITF inh: 16; TEAD-YAP inh: 41*; FBW7 activator: 0

What do the screens show for `Cc1c(N=C2C(=O)N(CC(=O)O)c3ccccc32)c(=O)n(-c2ccccc2)n1C`?
GPR151 activ: -1; MITF inh: 5; TEAD-YAP inh: 8; FBW7 activator: 2.3*

How did CNC(=O)c1ccccc1Nc1cc(Nc2ccc(N3CCOCC3)cn2)ncc1C(F)(F)F do in these assays?
GPR151 activ: -2; MITF inh: 3; TEAD-YAP inh: 86*; FBW7 activator: 0

How did C=CCn1c(-c2ccc(Cl)cc2)cnc1SCC(=O)Nc1sccc1C(N)=O do in these assays?
GPR151 activ: 0; MITF inh: 1; TEAD-YAP inh: 34*; FBW7 activator: 0

Screens (PubChem)
